Test [1] can be described thus: CEETOX_H295R_DOC: CeeTox H295R High-throughput Steroidogenesis Assay for DOC (AID 2283439). To be noted: actives raise or lower the signal. The method in brief:
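H295R, fsk 10 uM ×48 h pre, cmpd ×48 h (0.1% DMSO). Media → MTBE extr. → LC-MS/MS, DOC. Bidirectional fit vs DMSO; MTT viability same wells, re-test diluted if <70%.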

Test [2] is described as follows: CEETOX_H295R_PROG: CeeTox H295R High-throughput Steroidogenesis Assay for Progesterone (PROG) (AID 2283442). To be noted: actives raise or lower the signal. The method in brief: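 Adrenal H295R line, forskolin-stimulated (10 uM, 48 h) before dosing. 48 h exposure, 0.1% DMSO vehicle. Secreted progesterone by reverse-phase HPLC with ESI+ MS/MS quantification; DMSO-normalised bidirectional curve fit.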

Read-out in test [3]: Tumor necrosis factor receptor superfamily member 6 (Homo sapiens) (UniProt P25445)
The test is described as follows: LTEA_HepaRG_FAS: Life Technologies and Expression Analysis (LTEA) Assay for Fas cell surface death receptor (FAS) using HepaRG (AID 2283447). To be noted: mRNA level, 48 h; actives raise or lower the signal. The method in brief: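 Differentiated HepaRG cells in serum-free induction medium were exposed 48 h to 8 half-log concentrations up to 100 uM in 0.5% DMSO, in duplicate. FAS mRNA was measured by qRT-PCR normalised to ACTB, GAPDH and POLR2A; bidirectional fit versus DMSO.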

Read-out in test [4]: Fatty acid synthase (Homo sapiens) (UniProt P49327)
The test is described as follows: LTEA_HepaRG_FASN: Life Technologies and Expression Analysis (LTEA) Assay for Fatty Acid Synthase (FASN) using HepaRG (AID 2283448). The note with it: mRNA level, 48 h; actives raise or lower the signal. The method in brief:
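In human HepaRG cultures, 48 h chemical exposure (up to 100 uM, 0.5% DMSO) preceded TaqMan qRT-PCR of FASN.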

Read-out in test [5]: Cyclin D2 (CCND2), CCND2 (gene 894)
The test is described as follows: LTEA_HepaRG_CCND2: Life Technologies and Expression Analysis (LTEA) Assay for Cyclin D2 (CCND2) using HepaRG (AID 2283449).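 Further: CCND2 transcript measured by TaqMan qRT-PCR and normalised to three housekeeping genes.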 The note with it: mRNA level, 48 h; actives raise or lower the signal. The gist of the method:
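HepaRG, 48 h dosing, 8-pt half-log curve from 100 uM, 0.5% DMSO; duplicate wells. Readout: CCND2 transcript by microfluidic qRT-PCR, housekeeping-normalised; bidirectional fit vs DMSO baseline.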

Read-out in test [6]: Cyclin Dependent Kinase Inhibitor 1A (CDKN1A), CDKN1A (gene 1026)
The test is described as follows: LTEA_HepaRG_CDKN1A: Life Technologies and Expression Analysis (LTEA) Assay for Cyclin Dependent Kinase Inhibitor 1A (CDKN1A) using HepaRG (AID 2283450). To be noted: mRNA level, 48 h; actives raise or lower the signal. The gist of the method:
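Cryopreserved HepaRG cells were plated and cultured 48 h, then switched to serum-free induction medium. Chemicals (eight half-log concentrations, top 100 uM, 0.5% DMSO) were applied for 48 h. Lysates underwent qRT-PCR for CDKN1A with housekeeping normalization.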

Read-out in test [7]: Cyclin D1 (CCND1), CCND1 (gene 595)
The test is described as follows: LTEA_HepaRG_CCND1: Life Technologies and Expression Analysis (LTEA) Assay for Cyclin D1 (CCND1) using HepaRG (AID 2283451).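 On AC50: TaqMan qRT-PCR transcript level normalised to ACTB GAPDH and POLR2A housekeeping genes.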 To be noted: mRNA level, 48 h; actives raise or lower the signal. The gist of the method: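 Human liver HepaRG line; 48 h dosing, 8 conc. ≤100 uM, 0.5% DMSO; TaqMan qRT-PCR mRNA, 3 housekeeping genes; bidirectional curve fit vs DMSO.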

Read-out in test [8]: catalase (CAT), CAT (gene 847)
The test is described as follows: LTEA_HepaRG_CAT: Life Technologies and Expression Analysis (LTEA) Assay for catalase (CAT) using HepaRG (AID 2283452). The note with it: mRNA level, 48 h; actives raise or lower the signal. The method in brief: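 HepaRG cells in serum-free induction medium, 0.5% DMSO vehicle, exposed 48 h in duplicate over 8 half-log concentrations from 100 uM. CAT mRNA measured by qRT-PCR, normalized to ACTB, GAPDH, POLR2A; bidirectional fit versus DMSO.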

Read-out in test [9]: flavin-containing dimethylaniline monooxygenases 3 (FMO3), FMO3 (gene 2328)
The test is described as follows: LTEA_HepaRG_FMO3: Life Technologies and Expression Analysis (LTEA) Assay for flavin-containing dimethylaniline monooxygenases 3 (FMO3) using HepaRG (AID 2283453). To be noted: mRNA level, 48 h; actives raise or lower the signal. The gist of the method:
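Eight-point concentration-response in serum-free HepaRG cultures (top 100 uM, 0.5% DMSO, 48 h). Read-out: FMO3 mRNA level normalized to three endogenous control genes, fitted bidirectionally versus vehicle.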

Read-out in test [10]: CFLAR gene, CFLAR (gene 8837)
The test is described as follows: LTEA_HepaRG_CFLAR: Life Technologies and Expression Analysis (LTEA) Assay for CFLAR gene using HepaRG (AID 2283455). The note with it: mRNA level, 48 h; actives raise or lower the signal. The gist of the method:
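qRT-PCR read-out (Fluidigm/TaqMan) of CFLAR mRNA, normalized to three housekeeping genes, in differentiated human HepaRG cells after 48 h chemical exposure; 8-point half-log series from 100 uM in 0.5% DMSO; bidirectional curve fitting versus DMSO.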

Read-out in test [11]: Forkhead box O1 (FOXO1), FOXO1 (gene 2308)
The test is described as follows: LTEA_HepaRG_FOXO1: Life Technologies and Expression Analysis (LTEA) Assay for Forkhead box O1 (FOXO1) using HepaRG (AID 2283456). To be noted: mRNA level, 48 h; actives raise or lower the signal. The method in brief:
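HepaRG, 48 h exposure, 8-pt half-log series from 100 uM in 0.5% DMSO, duplicates; Fluidigm qRT-PCR mRNA, housekeeping-normalised; bidirectional fit vs DMSO baseline.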

Read-out in test [12]: growth arrest and DNA damage 45 (GADD45A), GADD45A (gene 1647)
The test is described as follows: LTEA_HepaRG_GADD45A: Life Technologies and Expression Analysis (LTEA) Assay for growth arrest and DNA damage 45 (GADD45A) using HepaRG (AID 2283458). The note with it: mRNA level, 48 h; actives raise or lower the signal. The gist of the method: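 Eight-point concentration-response in HepaRG cells: 48 h chemical exposure, 0.5% DMSO vehicle, top dose 100 uM. Normalized qRT-PCR mRNA readout with bidirectional fitting relative to DMSO.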

Read-out in test [13]: Forkhead box O3 (FOXO3), FOXO3 (gene 2309)
The test is described as follows: LTEA_HepaRG_FOXO3: Life Technologies and Expression Analysis (LTEA) Assay for Forkhead box O3 (FOXO3) using HepaRG (AID 2283459). The note with it: mRNA level, 48 h; actives raise or lower the signal. The method in brief:
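qRT-PCR readout of FOXO3 transcript, normalized to three housekeeping genes (ACTB, GAPDH, POLR2A); gain or loss fitted against 0.5% DMSO vehicle. HepaRG cells, 48 h chemical exposure, 8-point half-log series, top 100 uM.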

Read-out in test [14]: growth arrest and DNA damage 45 (GADD45B), GADD45B (gene 4616)
The test is described as follows: LTEA_HepaRG_GADD45B: Life Technologies and Expression Analysis (LTEA) Assay for growth arrest and DNA damage 45 (GADD45B) using HepaRG (AID 2283461). The note with it: mRNA level, 48 h; actives raise or lower the signal. The gist of the method:
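Values are bidirectional concentration-response fits against 0.5% DMSO controls. Underlying data: qRT-PCR mRNA levels in human HepaRG liver cells treated 48 h in serum-free induction medium, eight concentrations topping at 100 uM.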

Read-out in test [15]: ABC Transporter (ABCC3), ABCC3 (gene 8714)
The test is described as follows: LTEA_HepaRG_ABCC3: Life Technologies and Expression Analysis (LTEA) Assay for ABC Transporter (ABCC3) using HepaRG (AID 2283462). To be noted: mRNA level, 48 h; actives raise or lower the signal. The gist of the method: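 Differentiated HepaRG liver cells receive test chemicals at eight concentrations (max 100 uM) for 48 h. Expression of ABCC3 is quantified by qRT-PCR against ACTB, GAPDH and POLR2A, and activity is fitted in both directions against the DMSO control.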

Read-out in test [16]: Cytochrome P450 (CYP1A1), CYP1A1 (gene 1543)
The test is described as follows: LTEA_HepaRG_CYP1A1: Life Technologies and Expression Analysis (LTEA) Assay for Cytochrome P450 (CYP1A1) using HepaRG (AID 2283454). To be noted: mRNA level, 48 h; actives raise or lower the signal. The method in brief: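 Induction of CYP1A1 mRNA in a human hepatic cell line was measured 48 h after dosing, with 1 mM phenobarbital as induction positive control and 0.5% DMSO vehicle as baseline for bidirectional curve fitting.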

The nature of test [17]: CEETOX_H295R_TESTO: CeeTox H295R High-throughput Steroidogenesis Assay for Testosterone (TESTO) (AID 2283457). The note with it: actives raise or lower the signal. The gist of the method:
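Testosterone synthesis is assessed in human adrenocortical H295R cells after 48 h of chemical exposure, using HPLC-MS/MS of extracted medium. Activity is fitted in both directions against DMSO control.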

Read-out in test [18]: ABC Transporter (ABCB1), ABCB1 (gene 5243)
The test is described as follows: LTEA_HepaRG_ABCB1: Life Technologies and Expression Analysis (LTEA) Assay for ABC Transporter (ABCB1) using HepaRG (AID 2283460). To be noted: mRNA level, 48 h; actives raise or lower the signal. The method in brief: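 HepaRG, 48 h exposure, 8-pt half-log series from 100 uM, 0.5% DMSO vehicle, duplicates. Readout: ABCB1 transcript by Fluidigm TaqMan qRT-PCR, housekeeping-normalized; bidirectional curve fit vs DMSO baseline.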

The nature of test [19]: CEETOX_H295R_ESTRADIOL: CeeTox H295R High-throughput Steroidogenesis Assay for Estradiol (AID 2283440).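 Further: estradiol secreted into medium quantified by LC-MS/MS after dansyl derivatisation.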 To be noted: actives raise or lower the signal. The gist of the method: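 Following OECD 456 with minor changes, H295R cells received 10 uM forskolin for 48 h and then test chemical for 48 h. Hormone output was read by HPLC-MS/MS, with cytotoxic concentrations diluted until MTT viability reached ≥70%.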

The nature of test [20]: CEETOX_H295R_ESTRONE: CeeTox H295R High-throughput Steroidogenesis Assay for Estrone (AID 2283441).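 Further: estrone secreted into medium measured by LC-MS/MS after dansyl derivatization.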 The note with it: actives raise or lower the signal. The method in brief: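 Forskolin-stimulated H295R cells are treated 48 h with chemical, and estrone in the medium is measured by LC-MS/MS. Activity is fitted in both directions relative to DMSO controls, with chemicals diluted until MTT viability reaches at least 70%.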

The source made the active and inactive calls. How the source made its calls: active means hit-call score of the fitted dose curve at least 0.9, where 1 is the maximum; inactive means score below 0.9.

The values below come from PubChem BioAssay (EPA / NIEHS).

Sequence of Fatty acid synthase (Homo sapiens) (P49327 whole entry, looked up): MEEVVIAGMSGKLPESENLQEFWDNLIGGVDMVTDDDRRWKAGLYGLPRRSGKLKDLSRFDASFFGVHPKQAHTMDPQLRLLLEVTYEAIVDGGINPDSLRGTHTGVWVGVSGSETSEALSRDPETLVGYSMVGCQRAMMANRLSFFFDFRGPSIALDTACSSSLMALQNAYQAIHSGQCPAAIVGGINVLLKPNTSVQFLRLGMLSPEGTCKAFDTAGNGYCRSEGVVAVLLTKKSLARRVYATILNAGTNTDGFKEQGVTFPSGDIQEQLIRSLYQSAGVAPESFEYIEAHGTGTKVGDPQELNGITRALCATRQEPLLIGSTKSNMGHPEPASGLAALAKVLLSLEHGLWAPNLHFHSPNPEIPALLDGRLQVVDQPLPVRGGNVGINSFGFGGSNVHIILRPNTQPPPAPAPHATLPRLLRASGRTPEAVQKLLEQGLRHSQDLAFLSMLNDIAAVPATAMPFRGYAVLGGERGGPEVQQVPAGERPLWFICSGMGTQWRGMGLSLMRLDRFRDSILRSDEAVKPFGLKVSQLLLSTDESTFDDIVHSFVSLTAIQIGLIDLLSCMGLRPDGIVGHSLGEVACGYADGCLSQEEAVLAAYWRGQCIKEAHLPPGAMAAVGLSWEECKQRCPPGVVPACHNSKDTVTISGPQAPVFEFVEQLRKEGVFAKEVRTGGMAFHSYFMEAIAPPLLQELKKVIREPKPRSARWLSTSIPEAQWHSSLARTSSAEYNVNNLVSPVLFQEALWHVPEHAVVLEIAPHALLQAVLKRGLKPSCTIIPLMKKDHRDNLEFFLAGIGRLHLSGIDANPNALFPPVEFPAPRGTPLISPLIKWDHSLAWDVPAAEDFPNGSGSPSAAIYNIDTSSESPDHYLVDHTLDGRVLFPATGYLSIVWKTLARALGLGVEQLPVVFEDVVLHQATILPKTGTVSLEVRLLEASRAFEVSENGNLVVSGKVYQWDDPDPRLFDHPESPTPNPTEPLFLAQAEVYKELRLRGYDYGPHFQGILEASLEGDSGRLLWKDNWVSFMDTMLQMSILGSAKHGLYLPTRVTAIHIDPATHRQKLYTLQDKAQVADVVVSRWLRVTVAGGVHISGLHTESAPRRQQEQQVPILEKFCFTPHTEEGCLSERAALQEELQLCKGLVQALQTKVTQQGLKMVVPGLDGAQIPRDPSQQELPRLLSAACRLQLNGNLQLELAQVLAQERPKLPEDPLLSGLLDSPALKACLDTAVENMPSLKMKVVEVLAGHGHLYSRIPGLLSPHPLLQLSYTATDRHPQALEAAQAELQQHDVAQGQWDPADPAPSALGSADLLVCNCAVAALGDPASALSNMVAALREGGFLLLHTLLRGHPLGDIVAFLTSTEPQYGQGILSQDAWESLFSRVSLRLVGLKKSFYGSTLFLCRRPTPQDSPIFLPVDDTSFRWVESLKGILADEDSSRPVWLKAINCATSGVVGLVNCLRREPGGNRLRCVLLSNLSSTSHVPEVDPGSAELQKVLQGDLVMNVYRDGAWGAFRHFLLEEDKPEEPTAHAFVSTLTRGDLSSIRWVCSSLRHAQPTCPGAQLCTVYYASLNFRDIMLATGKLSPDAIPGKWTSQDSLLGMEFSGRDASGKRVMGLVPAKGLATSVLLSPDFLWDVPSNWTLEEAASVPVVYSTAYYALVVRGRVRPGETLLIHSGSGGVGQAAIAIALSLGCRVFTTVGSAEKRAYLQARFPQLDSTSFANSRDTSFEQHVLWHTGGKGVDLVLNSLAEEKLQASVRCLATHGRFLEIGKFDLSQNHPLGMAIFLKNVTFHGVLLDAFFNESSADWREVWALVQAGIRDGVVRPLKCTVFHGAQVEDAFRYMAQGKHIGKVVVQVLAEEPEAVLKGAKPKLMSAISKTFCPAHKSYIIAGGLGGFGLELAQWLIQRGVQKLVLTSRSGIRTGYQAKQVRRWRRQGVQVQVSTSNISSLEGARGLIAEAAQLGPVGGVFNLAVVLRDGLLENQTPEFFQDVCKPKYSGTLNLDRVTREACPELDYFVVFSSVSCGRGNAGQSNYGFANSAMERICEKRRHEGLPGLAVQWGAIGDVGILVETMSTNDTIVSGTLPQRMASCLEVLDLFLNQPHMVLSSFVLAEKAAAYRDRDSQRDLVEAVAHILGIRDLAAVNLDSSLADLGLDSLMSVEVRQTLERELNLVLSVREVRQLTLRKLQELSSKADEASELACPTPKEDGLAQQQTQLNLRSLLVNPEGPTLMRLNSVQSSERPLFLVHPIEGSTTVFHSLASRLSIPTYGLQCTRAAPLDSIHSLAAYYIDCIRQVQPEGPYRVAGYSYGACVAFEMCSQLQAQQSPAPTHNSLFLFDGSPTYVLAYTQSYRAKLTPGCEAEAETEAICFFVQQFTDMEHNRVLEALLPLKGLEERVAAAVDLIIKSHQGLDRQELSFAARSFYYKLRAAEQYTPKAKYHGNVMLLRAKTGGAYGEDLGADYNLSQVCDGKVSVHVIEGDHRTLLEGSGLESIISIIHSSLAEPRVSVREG

Take `CC1=CC(=O)CC(C)(C)C1`: the outcome in test [1], in test [2], in [3], in [4], in test [5] and in [6] was inactive. For the same compound, the compound was classed as inactive in test [7], in [8], in [9], in [10], in [11] and in test [12]. Moreover, the compound was classed as inactive in [13], in test [14] and in [15].

As a reminder, the AC50 is the concentration giving half of the maximal activity seen. With `CCOc1cccc(-n2cc(C(=O)N3CCN(c4cc(C(=O)O)c5ccccc5c4)CC3)nc2-c2ccc(C)cc2)c1`, the outcome in test [1], in [2], in test [3], in test [5], in test [6] and in test [17] was inactive. Besides, the compound was classed as inactive in test [14] and in test [15]. Besides, the AC50 was 80.5 µM (active) in [4]; 82.4 µM (active) in [7]; 31.6 µM (active) in test [8]; 33.1 µM (active) in test [9]; 12.3 µM (active) in test [16]; 84 µM (active) in [10]. The AC50 in test [11] is 80.5 µM (active); in test [12] it was 13.4 µM (active); in [13] it was 77.2 µM (active); in [18], 78.6 µM (active).

Turning to `CC(C)CC(C)(O)C#CC(C)(O)CC(C)C` (stereo unspecified), the outcome in test [1], in test [2], in test [4], in test [5], in test [6] and in test [7] was inactive. For the same compound, the call in test [8], in test [9], in [10], in test [11], in test [12] and in [13] was inactive. Also, the result in [14] and in [15] was inactive.

For `O=c1[nH]c2ccc(S(=O)CCN3CCC(Cc4ccc(F)cc4)CC3)cc2o1` (stereo unspecified), the outcome in test [1], in test [19], in test [20], in test [2], in [3] and in [4] was inactive. Also, the result in test [5], in test [6], in [7], in test [10], in test [11] and in test [12] was inactive. Further, the result in [13], in test [18], in [14] and in [15] was inactive. Moreover, the half-maximal activity concentration (AC50) in [8] was 67.3 µM (active); in test [9] it was 72.9 µM (active); in [16], 59 µM (active).
